Source: PubChem BioAssay (EPA / NIEHS)
Inconclusive results are not listed. Activity calls are given as the source filed them. How the source made its calls, unless noted: active means hit-call score of the fitted dose curve at least 0.9, where 1 is the maximum; inactive means score below 0.9.

Columns and labels:
[1] = molecular target: Paired box protein Pax-6 (Homo sapiens) (UniProt P26367); assay: ATG_Pax6_CIS: Attagene CIS-FACTORIAL HepG2 Assay for human Paired Box 6 (PAX6) (AID 2282956); settings: HepG2 CIS-FACTORIAL PAX6 reporter transcription, RNA readout; actives raise or lower the signal
Method in brief: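 Transient MRTU transfection of HepG2 → compound exposure 24 h → TriZol RNA, oligo(dT) RT → PCR, 6-FAM primer extension, HpaI cut → capillary electrophoresis; activity fitted both directions against DMSO.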

[2] = ATG_PXRE_CIS: Attagene CIS-FACTORIAL HepG2 Assay for human Pregnane X Receptor Element (PXRE) (AID 2282957); settings: HepG2 Attagene CIS-FACTORIAL PXRE reporter, mRNA; actives raise or lower the signal
Method in brief: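 Transfect HepG2 with MRTUs (cis promoter elements); dose chemical, incubate 24 h; isolate RNA, RT with oligo(dT), PCR, 6-FAM label, HpaI cut, CE. Gain/loss fit vs DMSO.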

[3] = ATG_PPRE_CIS: Attagene CIS-FACTORIAL HepG2 Assay for human Peroxisome Proliferator-activated Response Element (PPRE) (AID 2282958); settings: HepG2 PPRE cis-element reporter, Attagene transcription factor profiling; actives raise or lower the signal
Method in brief: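 Cells are first transfected transiently with the multiplexed reporter library, then dosed for 24 h. Total RNA is reverse-transcribed, amplified, fluorescently end-labeled and HpaI-cut before capillary electrophoresis; activity is fitted bidirectionally against DMSO controls.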

[4] = ATG_RORE_CIS: Attagene CIS-FACTORIAL HepG2 Assay for human RAR-related Orphan Receptor Element (RORE) (AID 2282959); settings: HepG2 Attagene cis-factorial RORE reporter, mRNA; actives raise or lower the signal
Method in brief: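 Cells were HepG2 carrying transfected cis-regulated reporter constructs, dosed for 24 hours. Total RNA was reverse-transcribed and reporter cDNA amplified, fluorescently labeled and sized by capillary electrophoresis. Activity was fitted bidirectionally relative to DMSO.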

[5] = ATG_Sox_CIS: Attagene CIS-FACTORIAL HepG2 Assay for human SRY-box transcription factor (SOX) (AID 2282960); settings: HepG2 Attagene cis-factorial SOX reporter, mRNA; actives raise or lower the signal
Method in brief: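 Transient MRTU transfection of HepG2; 24 h compound incubation; TriZol RNA, oligo(dT) RT, PCR, 6-FAM primer extension, HpaI cut, CE. Bidirectional fit, DMSO = baseline.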

[6] = molecular target: Transcription factor Sp1 (Homo sapiens) (UniProt P08047); assay: ATG_Sp1_CIS: Attagene CIS-FACTORIAL HepG2 Assay for human Specificity Protein 1 (Sp1) (AID 2282961); settings: HepG2 Sp1 cis-reporter transcription, actives raise or lower the signal
Method in brief: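 Endogenous Sp1 activity was gauged in human liver HepG2 cells bearing transfected reporter units under a cis-regulating promoter. After 24 h dosing, reporter mRNA was quantified by RT-PCR with capillary electrophoresis, and activity fitted bidirectionally versus DMSO.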

[7] = ATG_SREBP_CIS: Attagene CIS-FACTORIAL HepG2 Assay for human Sterol Regulatory Element Binding (SREBP) (AID 2282962); settings: HepG2 Attagene cis-factorial SREBP reporter, mRNA; actives raise or lower the signal
Method in brief: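 Transfected HepG2 (cis-regulated reporter library, endogenous TFs) → compound 24 h → total RNA → oligo(dT) RT → reporter-specific PCR → FAM primer extension, HpaI cut → CE fluorescence. Fit bidirectional vs DMSO.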

[8] = molecular target: Signal transducer and activator of transcription 3 (Homo sapiens) (UniProt P40763); assay: ATG_STAT3_CIS: Attagene CIS-FACTORIAL HepG2 Assay for human Signal Transducer and Activator of Transcription 3 (STAT3) (AID 2282963); settings: HepG2, Attagene cis-factorial STAT3 reporter transcription; actives raise or lower the signal
Method in brief: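 HepG2 cells transiently transfected with cis-element-driven multiple reporter transcription units; after 24 h chemical exposure, reporter mRNA measured by RT-PCR, 6-FAM primer-extension labelling, HpaI digestion and capillary electrophoresis. Bidirectional fitting versus DMSO baseline.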

[9] = ATG_TA_CIS: Attagene CIS-FACTORIAL HepG2 Assay for human TA Basal Promoter (AID 2282964); settings: HepG2 Attagene CIS-factorial TA basal promoter reporter; actives raise or lower the signal
Method in brief: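 Cis-factorial format in HepG2: reporters report endogenous factors, not chimeric Gal4 fusions. After 24 h treatment, reporter transcripts were measured by RT-PCR-capillary electrophoresis fluorescence, analysed bidirectionally versus DMSO.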

[10] = ATG_TAL_CIS: Attagene CIS-FACTORIAL HepG2 Assay for human TAL Basal Promoter (AID 2282966); settings: HepG2 Attagene cis-factorial TAL promoter reporter; actives raise or lower the signal;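 further: background control endpoint measuring basal TAL promoter reporter mRNA not a specific factor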
Method in brief: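 Fluorescence of labelled reporter cDNA fragments, resolved by capillary electrophoresis, gave the readout. Human HepG2 liver cells carried transiently transfected cis-element reporter units and were treated for 24 hours; activity was fitted bidirectionally against DMSO.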

[11] = ATG_TGFb_CIS: Attagene CIS-FACTORIAL HepG2 Assay for human Transforming Growth Factor (TGF) (AID 2282967); settings: HepG2 Attagene CIS TGFb reporter, mRNA transcription; actives raise or lower the signal
Method in brief: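 Multiplexed cis-reporter HepG2 system, 24 h treatment; mRNA induction read by fluorescence after RT-PCR and CE; DMSO negative control, bidirectional curve fitting.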

[12] = ATG_VDRE_CIS: Attagene CIS-FACTORIAL HepG2 Assay for human Vitamin D Receptor Element (VDRE) (AID 2282968); settings: HepG2 VDRE cis-reporter transcription, actives raise or lower the signal
Method in brief: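 HepG2 cells transiently transfected with cis-element reporter units, dosed 24 h; reporter mRNA measured by RT-PCR, 6-FAM labeling, HpaI digestion and capillary electrophoresis. Activity fitted bidirectionally against DMSO baseline.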

[13] = molecular target: Nuclear receptor subfamily 1 group I member 3 (Homo sapiens) (UniProt Q14994); assay: ATG_CAR_TRANS: Attagene TRANS-FACTORIAL HepG2 Assay for human Constitutive Androstane Receptor (CAR) (AID 2282969; active means hit-call score of the fitted dose curve at least 0.9, where 1 is the maximum;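 further: activators raise reporter mRNA above DMSO so AC50 marks induction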); settings: HepG2 Attagene TRANS-FACTORIAL CAR reporter
Method in brief: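 HepG2 cells transiently transfected with multiplexed GAL4-UAS reporter units expressing chimeric NR-Gal4 proteins; compound exposure 24 h. Reporter mRNA measured by RT-PCR, 6-FAM labelling, HpaI digestion and capillary electrophoresis; gain-of-signal fitted against DMSO baseline.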

[14] = molecular target: X-box-binding protein 1 (Homo sapiens) (UniProt P17861); assay: ATG_Xbp1_CIS: Attagene CIS-FACTORIAL HepG2 Assay for human X-box Binding Protein 1 (XBP1) (AID 2282972); settings: HepG2 XBP1 cis-element reporter, Attagene multiplex; actives raise or lower the signal
Method in brief: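 HepG2, transient MRTU transfection (cis-promoter driven), 24 h compound exposure. Total RNA → oligo(dT) RT → PCR → 6-FAM labeling → HpaI cut → CE. Bidirectional fit vs DMSO.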

[15] = ATG_M_19_TRANS: Attagene TRANS-FACTORIAL HepG2 Assay for M19 Transcription Factor (Internal Marker) (AID 2282974; active means hit-call score of the fitted dose curve at least 0.9, where 1 is the maximum); settings: HepG2 Attagene TRANS-FACTORIAL M19 internal marker reporter
Method in brief: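 Cells: human HepG2, transiently transfected with multiplexed reporter transcription units. Exposure: 24 h. Detection: RT-PCR of reporter mRNA with capillary electrophoresis. Analysis: gain-of-signal vs DMSO.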

[16] = molecular target: Glucocorticoid receptor (Homo sapiens) (UniProt P04150); assay: ATG_GR_TRANS: Attagene TRANS-FACTORIAL HepG2 Assay for human Glucocorticoid Receptor (GR) (AID 2282978; active means hit-call score of the fitted dose curve at least 0.9, where 1 is the maximum;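 further: activators score as hits since higher reporter transcript over DMSO is fitted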); settings: HepG2 Attagene TRANS GR reporter, mRNA transcription
Method in brief: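 In this trans-factorial format, exogenous NR-GAL4 chimeric proteins in transfected HepG2 cells regulate GAL4-UAS reporter transcription. After 24 h treatment, reporter mRNA induction relative to DMSO is read by RT-PCR and capillary electrophoresis.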

[17] = molecular target: Bile acid receptor (Homo sapiens) (UniProt Q96RI1); assay: ATG_FXR_TRANS: Attagene TRANS-FACTORIAL HepG2 Assay for Farnesoid X Receptor (FXR) (AID 2282979; active means hit-call score of the fitted dose curve at least 0.9, where 1 is the maximum;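 further: hits raise reporter mRNA above DMSO so AC50 marks FXR activation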); settings: HepG2 Attagene TRANS FXR-GAL4 reporter transcription
Method in brief: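 Transient transfection of HepG2 with multiplexed GAL4-UAS reporter units; exogenous FXR-GAL4 chimera. Dose 24 h → TriZol RNA → oligo(dT) RT → PCR, 6-FAM primer extension, HpaI cut → CE. Gain vs DMSO.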

[18] = ATG_TCF_b_cat_CIS: Attagene CIS-FACTORIAL HepG2 Assay for human T-Cell-Factor with beta-catenin (TCF/b-cat) (AID 2282965); settings: HepG2 TCF/beta-catenin cis-reporter transcription, actives raise or lower the signal
Method in brief: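 HepG2 cells transiently transfected with multiple cis-promoter-regulated reporter transcription units, so endogenous transcription factor activity is measured. Reporter mRNA read 24 hours after dosing by RT-PCR, fluorescent labelling and capillary electrophoresis; bidirectional fitting against DMSO.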

[19] = molecular target: Steroid hormone receptor ERR1 (Homo sapiens) (UniProt P11474); assay: ATG_ERRa_TRANS: Attagene TRANS-FACTORIAL HepG2 Assay for human Estrogen-Related Receptor alpha (ERRa) (AID 2282971; active means hit-call score of the fitted dose curve at least 0.9, where 1 is the maximum); settings: HepG2 Attagene TRANS reporter, ERRa transactivation
Method in brief: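 Reporter transcript induction was quantified by RT-PCR and capillary electrophoresis of FAM-labelled, HpaI-cut products after 24 h treatment of HepG2 cells carrying transiently transfected GAL4-UAS reporter units and an exogenous ERRa-Gal4 fusion; activity scored as increase over DMSO.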

Measured: AC50

Glucocorticoid receptor (Homo sapiens), sequence (P04150 whole entry, looked up, the tested form may be a part): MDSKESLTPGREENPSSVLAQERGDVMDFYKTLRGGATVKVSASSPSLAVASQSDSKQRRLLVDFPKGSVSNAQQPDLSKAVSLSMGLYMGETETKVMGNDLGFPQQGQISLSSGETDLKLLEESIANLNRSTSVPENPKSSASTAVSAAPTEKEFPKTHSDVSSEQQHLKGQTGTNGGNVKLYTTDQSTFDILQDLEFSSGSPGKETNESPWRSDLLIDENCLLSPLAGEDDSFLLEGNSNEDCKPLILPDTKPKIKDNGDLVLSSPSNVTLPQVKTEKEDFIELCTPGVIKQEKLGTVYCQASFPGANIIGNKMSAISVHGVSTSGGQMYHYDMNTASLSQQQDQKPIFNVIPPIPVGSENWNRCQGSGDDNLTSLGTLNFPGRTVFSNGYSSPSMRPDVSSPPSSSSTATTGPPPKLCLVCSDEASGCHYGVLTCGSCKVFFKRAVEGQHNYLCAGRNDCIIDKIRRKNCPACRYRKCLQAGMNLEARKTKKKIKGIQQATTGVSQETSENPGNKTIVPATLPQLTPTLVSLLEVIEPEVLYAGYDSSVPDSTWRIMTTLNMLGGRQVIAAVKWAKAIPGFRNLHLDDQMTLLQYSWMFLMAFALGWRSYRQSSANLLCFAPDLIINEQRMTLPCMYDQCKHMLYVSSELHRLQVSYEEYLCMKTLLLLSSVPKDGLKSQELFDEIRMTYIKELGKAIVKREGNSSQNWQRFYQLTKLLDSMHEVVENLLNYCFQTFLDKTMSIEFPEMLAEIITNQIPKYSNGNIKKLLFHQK
Signal transducer and activator of transcription 3 (Homo sapiens), sequence (P40763 whole entry, looked up): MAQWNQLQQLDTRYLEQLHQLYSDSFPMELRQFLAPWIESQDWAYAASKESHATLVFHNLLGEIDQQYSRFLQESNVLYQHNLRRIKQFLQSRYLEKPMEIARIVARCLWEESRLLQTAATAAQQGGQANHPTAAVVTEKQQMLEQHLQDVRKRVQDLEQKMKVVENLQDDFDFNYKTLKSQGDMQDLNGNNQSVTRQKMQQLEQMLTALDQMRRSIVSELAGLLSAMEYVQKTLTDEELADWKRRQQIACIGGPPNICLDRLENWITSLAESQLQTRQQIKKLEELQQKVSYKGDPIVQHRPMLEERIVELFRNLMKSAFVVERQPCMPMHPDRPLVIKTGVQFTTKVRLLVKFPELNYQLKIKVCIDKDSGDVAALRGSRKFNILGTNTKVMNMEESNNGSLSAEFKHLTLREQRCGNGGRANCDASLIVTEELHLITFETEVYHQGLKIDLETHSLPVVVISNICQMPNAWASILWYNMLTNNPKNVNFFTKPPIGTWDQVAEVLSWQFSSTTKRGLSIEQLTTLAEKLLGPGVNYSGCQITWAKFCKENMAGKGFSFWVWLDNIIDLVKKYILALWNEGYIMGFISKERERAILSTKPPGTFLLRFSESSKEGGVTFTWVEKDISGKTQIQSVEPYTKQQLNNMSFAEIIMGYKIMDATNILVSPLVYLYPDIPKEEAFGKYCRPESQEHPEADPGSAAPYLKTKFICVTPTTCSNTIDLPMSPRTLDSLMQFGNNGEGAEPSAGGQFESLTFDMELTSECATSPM
Transcription factor Sp1 (Homo sapiens), sequence (P08047 whole entry, looked up): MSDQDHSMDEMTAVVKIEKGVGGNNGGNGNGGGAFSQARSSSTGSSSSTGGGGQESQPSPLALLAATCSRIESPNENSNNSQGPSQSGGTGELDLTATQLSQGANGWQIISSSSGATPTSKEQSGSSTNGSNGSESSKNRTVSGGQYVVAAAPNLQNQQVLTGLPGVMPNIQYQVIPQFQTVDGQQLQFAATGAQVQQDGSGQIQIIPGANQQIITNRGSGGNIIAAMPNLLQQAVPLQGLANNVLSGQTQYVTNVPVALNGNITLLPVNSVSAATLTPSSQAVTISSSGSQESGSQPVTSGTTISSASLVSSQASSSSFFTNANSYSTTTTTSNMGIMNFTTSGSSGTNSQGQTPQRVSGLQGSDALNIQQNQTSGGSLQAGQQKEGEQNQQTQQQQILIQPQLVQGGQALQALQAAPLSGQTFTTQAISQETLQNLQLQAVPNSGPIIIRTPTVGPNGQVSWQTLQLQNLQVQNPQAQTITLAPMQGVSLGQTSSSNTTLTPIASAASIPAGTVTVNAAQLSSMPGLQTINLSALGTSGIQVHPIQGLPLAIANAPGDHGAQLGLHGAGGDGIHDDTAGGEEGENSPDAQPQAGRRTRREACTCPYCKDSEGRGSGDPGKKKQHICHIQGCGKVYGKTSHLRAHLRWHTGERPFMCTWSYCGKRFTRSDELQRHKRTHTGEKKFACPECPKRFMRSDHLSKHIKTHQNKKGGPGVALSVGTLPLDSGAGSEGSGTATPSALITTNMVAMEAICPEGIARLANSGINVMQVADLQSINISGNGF
X-box-binding protein 1 (Homo sapiens), sequence (P17861 whole entry, looked up): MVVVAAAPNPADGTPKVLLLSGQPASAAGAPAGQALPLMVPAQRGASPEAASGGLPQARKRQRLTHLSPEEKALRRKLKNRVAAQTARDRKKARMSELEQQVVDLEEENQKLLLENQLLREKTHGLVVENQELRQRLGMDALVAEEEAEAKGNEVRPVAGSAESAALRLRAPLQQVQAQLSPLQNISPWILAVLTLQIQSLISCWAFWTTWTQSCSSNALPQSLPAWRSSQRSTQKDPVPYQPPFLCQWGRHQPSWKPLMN
Paired box protein Pax-6 (Homo sapiens), sequence (P26367 whole entry, looked up): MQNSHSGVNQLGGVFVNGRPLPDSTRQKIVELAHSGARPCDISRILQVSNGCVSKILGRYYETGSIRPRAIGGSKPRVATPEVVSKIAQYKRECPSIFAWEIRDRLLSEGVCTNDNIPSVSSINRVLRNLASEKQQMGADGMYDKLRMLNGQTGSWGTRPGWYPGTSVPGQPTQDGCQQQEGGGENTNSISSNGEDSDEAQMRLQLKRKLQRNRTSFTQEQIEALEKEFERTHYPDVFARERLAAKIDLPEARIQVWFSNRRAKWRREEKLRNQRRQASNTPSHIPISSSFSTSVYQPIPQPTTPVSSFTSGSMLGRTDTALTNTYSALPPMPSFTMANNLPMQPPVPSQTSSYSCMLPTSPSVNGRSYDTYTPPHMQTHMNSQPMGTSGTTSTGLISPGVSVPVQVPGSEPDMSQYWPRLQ
Steroid hormone receptor ERR1 (Homo sapiens), sequence (P11474 whole entry, looked up, the tested form may be a part): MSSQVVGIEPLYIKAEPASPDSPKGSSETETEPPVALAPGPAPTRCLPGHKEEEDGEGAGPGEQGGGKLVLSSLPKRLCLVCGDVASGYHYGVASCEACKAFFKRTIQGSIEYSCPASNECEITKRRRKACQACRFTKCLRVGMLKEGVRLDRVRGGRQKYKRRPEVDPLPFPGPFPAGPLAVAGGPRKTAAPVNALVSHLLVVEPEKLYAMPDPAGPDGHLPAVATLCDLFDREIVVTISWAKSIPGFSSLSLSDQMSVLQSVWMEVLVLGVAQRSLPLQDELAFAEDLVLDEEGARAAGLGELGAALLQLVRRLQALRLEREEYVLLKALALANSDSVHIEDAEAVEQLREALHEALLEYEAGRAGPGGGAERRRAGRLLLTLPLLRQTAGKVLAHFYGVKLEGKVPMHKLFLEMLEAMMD
Bile acid receptor (Homo sapiens), sequence (Q96RI1 whole entry, looked up, the tested form may be a part): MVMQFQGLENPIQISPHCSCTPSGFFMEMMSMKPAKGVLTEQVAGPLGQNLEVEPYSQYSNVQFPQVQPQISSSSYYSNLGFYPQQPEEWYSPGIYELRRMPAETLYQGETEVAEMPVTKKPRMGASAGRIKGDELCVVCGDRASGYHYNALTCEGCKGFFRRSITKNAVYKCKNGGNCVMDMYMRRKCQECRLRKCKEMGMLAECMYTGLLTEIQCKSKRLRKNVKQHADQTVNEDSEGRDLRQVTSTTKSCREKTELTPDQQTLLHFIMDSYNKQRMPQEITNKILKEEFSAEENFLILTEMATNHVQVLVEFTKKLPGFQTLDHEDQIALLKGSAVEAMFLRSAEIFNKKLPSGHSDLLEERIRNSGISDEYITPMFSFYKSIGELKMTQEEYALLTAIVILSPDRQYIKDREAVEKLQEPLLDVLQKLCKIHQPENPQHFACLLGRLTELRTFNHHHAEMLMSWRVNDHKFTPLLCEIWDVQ
Nuclear receptor subfamily 1 group I member 3 (Homo sapiens), sequence (Q14994 whole entry, looked up, the tested form may be a part): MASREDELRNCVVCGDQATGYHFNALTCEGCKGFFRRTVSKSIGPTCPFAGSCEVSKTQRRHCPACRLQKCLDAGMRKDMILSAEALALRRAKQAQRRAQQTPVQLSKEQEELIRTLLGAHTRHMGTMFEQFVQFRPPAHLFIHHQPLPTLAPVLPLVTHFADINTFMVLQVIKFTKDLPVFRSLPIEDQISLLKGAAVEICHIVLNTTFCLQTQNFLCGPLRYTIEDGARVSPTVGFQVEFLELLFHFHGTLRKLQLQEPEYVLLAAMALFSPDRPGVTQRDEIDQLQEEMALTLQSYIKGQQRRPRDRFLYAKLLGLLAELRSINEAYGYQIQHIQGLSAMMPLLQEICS

CC(C)CCCCCCCOC(=O)CCCCC(=O)OCCCCCCCC(C)C
active: [2] 100 µM
not listed: [17] | [18] | [19]
inactive: all other assays above

CCCCC(CC)COC(=O)CCCCCCCCC(=O)OCC(CC)CCCC (stereo unspecified)
not listed: [13] | [17] | [18] | [19]
inactive: all other assays above

CC[C@H](C)C(=O)O[C@H]1C[C@@H](C)C=C2C=C[C@H](C)[C@H](CC[C@@H]3C[C@@H](O)CC(=O)O3)[C@H]21
active: [2] 1.8 µM | [7] 1.36 µM | [12] 4.47 µM
not listed: [13] | [18] | [19]
inactive: all other assays above

CC(=O)OCCC(C)C
not listed: [12] | [13] | [15] | [16] | [17]
inactive: all other assays above
